Data taken from PubChem BioAssay AID1159580 (chemical genetic matrix, 2015).
Several values for one entry are separate records, joined by “and”; a condition that tells them apart may be missing. Identical values can stand only once. In all, about 5,500 compounds went through this assay and about 2,000 (36%) were called active. Inconclusive results (about 18%) are left out. Cut-off read from the data, not from the text of the source: active = normalized growth mostly below about 0.91 (no sharp cut-off); inconclusive = no clear call, values can overlap the other calls; inactive = mostly above about 0.92. This is one part of the list.

Test: chemical genetic growth profiling, strain panel (AID 1159580);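 note: tested at 20 µM; growth read once vehicle control cultures reached saturation at 30 °C; 1 = growth at the plate median or of vehicle wells; lower values mean less growth of the strain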
Details: S. cerevisiae deletion strains, growth OD

Measured: normalized growth

COc1cc2c(cc1OC)C1(O)C(=O)c3ccc(O)c(C(=O)O)c3OC1CO2 (configuration not stated)
inactive: locus YAL021C, strain ccr4, active compounds read low 1 | locus YAL026C, strain drs2, active compounds read low 0.988 | locus YAL030W, strain snc1, active compounds read low 1 | locus YBL061C, strain skt5, active compounds read low 0.995 | locus YBR009C, strain hhf1, active compounds read low 0.998 | locus YBR021W, strain FUR4, active compounds read low 1.06 | locus YBR023C, strain chs3, active compounds read low 1.01 | locus YBR171W, strain sec66, active compounds read low 0.996 | locus YBR229C, strain ROT2, active compounds read low 1.01 | locus YBR231C, strain swc5, active compounds read low 1.01 | locus YBR279W, strain paf1, active compounds read low 0.985 | locus YCL011C, strain gbp2, active compounds read low 0.991 | locus YCL016C, strain dcc1, active compounds read low 0.98 | locus YCL029C, strain bik1, active compounds read low 0.985 | locus YCL069W, strain vba3, active compounds read low 1 | locus YCR088W, strain abp1, active compounds read low 0.996 | locus YDL005C, strain med2, active compounds read low 1.01 | locus YDL035C, strain GPR1, active compounds read low 1.05 | locus YDL040C, strain nat1, active compounds read low 0.998 | locus YDL074C, strain BRE1, active compounds read low 1.05 | locus YDL101C, strain DUN1, active compounds read low 0.991 | locus YDL185W, strain tfp1, active compounds read low 0.954 | locus YDL192W, strain arf1, active compounds read low 1.02 | locus YDR001C, strain nth1, active compounds read low 0.987 | locus YDR069C, strain doa4, active compounds read low 0.991 | locus YDR101C, strain arx1, active compounds read low 1.05 | locus YDR137W, strain rgp1, active compounds read low 0.973 | locus YDR159W, strain sac3, active compounds read low 1 | locus YDR162C, strain NBP2, active compounds read low 0.993 | locus YDR195W, strain ref2 0.955 | locus YDR297W, strain sur2, active compounds read low 1 | locus YDR318W, strain mcm21, active compounds read low 0.986 | locus YDR334W, strain swr1, active compounds read low 0.978 | locus YDR335W, strain msn5, active compounds read low 1.01 | locus YDR388W, active compounds read low 0.977 | locus YDR392W, strain spt3, active compounds read low 0.974 | locus YDR502C, strain sam2, active compounds read low 0.983 | locus YEL003W, strain gim4, active compounds read low 0.998 | locus YEL037C, strain rad23, active compounds read low 0.987 | locus YEL061C, strain CIN8 (second series), active compounds read low 0.989 | locus YEL061C, strain CIN8, active compounds read low 0.998 | locus YER015W, strain faa2, active compounds read low 0.989 | locus YER016W, strain bim1, active compounds read low 0.991 | locus YER110C, active compounds read low 0.979 | locus YER111C, strain swi4, active compounds read low 0.98 | locus YER155C, strain BEM2 (second series), active compounds read low 0.994 | locus YER155C, strain BEM2, active compounds read low 0.99 | locus YER167W, strain BCK2, active compounds read low 1.04 | locus YFR010W, strain ubp6, active compounds read low 1 | locus YGL078C, strain dbp3, active compounds read low 0.981 | locus YGL086W, strain mad1, active compounds read low 1.02 | locus YGL167C, strain pmr1, active compounds read low 0.998 | locus YGL173C, strain kem1, active compounds read low 0.994 | locus YGL227W, strain vid30, active compounds read low 0.991 | locus YGL240W, strain doc1, active compounds read low 1.01 | locus YGL248W, strain PDE1, active compounds read low 1.02 | locus YGL253W, strain hxk2, active compounds read low 0.999 | locus YGR078C, strain PAC10, active compounds read low 0.991 | locus YGR135W, strain pre9, active compounds read low 0.98 | locus YGR252W, strain gcn5, active compounds read low 1.09 | locus YHR013C, strain ard1, active compounds read low 0.972 | locus YHR027C, strain rpn1, active compounds read low 0.991 | locus YHR030C, strain SLT2, active compounds read low 0.99 | locus YHR079C, strain IRE1 (second series), active compounds read low 0.99 | locus YHR079C, strain IRE1, active compounds read low 0.983 | locus YHR094C, strain hxt1, active compounds read low 0.982 | locus YHR129C, strain ARP1, active compounds read low 1 | locus YHR142W, strain chs7, active compounds read low 0.98 | locus YHR200W, strain rpn10, active compounds read low 0.995 | locus YIL066C, strain RNR3, active compounds read low 1.02 | locus YIL073C, strain SPO22, active compounds read low 0.932 | locus YIL125W, strain kgd1, active compounds read low 0.985 | locus YIR030C, strain dcg1, active compounds read low 0.997 | locus YJL092W, strain hpr5, active compounds read low 1.02 | locus YJL095W, strain BCK1 (second series), active compounds read low 0.989 | locus YJL095W, strain BCK1, active compounds read low 0.99 and 0.98 | locus YJL115W, strain asf1, active compounds read low 0.986 | locus YJL129C, strain trk1, active compounds read low 0.972 | locus YJL134W, strain LCB3, active compounds read low 0.986 | locus YJL154C, strain vps35, active compounds read low 0.995 | locus YJL164C, strain tpk1, active compounds read low 0.998 | locus YJL166W, strain qcr8, active compounds read low 0.997 | locus YJL168C, strain set2, active compounds read low 0.989 | locus YJL187C, strain SWE1 (second series), active compounds read low 0.989 | locus YJL187C, strain SWE1, active compounds read low 0.999 | locus YJR043C, strain POL32, active compounds read low 1.08 | locus YJR066W, strain TOR1, active compounds read low 0.9
